Results reported in ChEMBL document CHEMBL3988442, “University of Dundee, Small-Polar-MMV Screening Library” (2021).
For some of these results: Entries with a potency or affinity are not part of this list.

Key:
Parameters in all cases: scale not given: direction of the effect not stated beside the values
[1] = biological target: Protein translocase subunit SecA (Escherichia coli (strain K12)) (UniProt P10408); assay: Assay to Identify E. coli SecA ATPase Inhibitors; assay type: functional; details: 30 µM
[2] = biological target: T1, Ubiquitin-activating enzyme e1, putative (Leishmania donovani (strain BPK282A1)) (UniProt E9BSI1); assay: Leishmania donovani Ubiquitin Activating Enzyme (LdE1); assay type: functional; details: 30 µM
T1 sequence (whole entry): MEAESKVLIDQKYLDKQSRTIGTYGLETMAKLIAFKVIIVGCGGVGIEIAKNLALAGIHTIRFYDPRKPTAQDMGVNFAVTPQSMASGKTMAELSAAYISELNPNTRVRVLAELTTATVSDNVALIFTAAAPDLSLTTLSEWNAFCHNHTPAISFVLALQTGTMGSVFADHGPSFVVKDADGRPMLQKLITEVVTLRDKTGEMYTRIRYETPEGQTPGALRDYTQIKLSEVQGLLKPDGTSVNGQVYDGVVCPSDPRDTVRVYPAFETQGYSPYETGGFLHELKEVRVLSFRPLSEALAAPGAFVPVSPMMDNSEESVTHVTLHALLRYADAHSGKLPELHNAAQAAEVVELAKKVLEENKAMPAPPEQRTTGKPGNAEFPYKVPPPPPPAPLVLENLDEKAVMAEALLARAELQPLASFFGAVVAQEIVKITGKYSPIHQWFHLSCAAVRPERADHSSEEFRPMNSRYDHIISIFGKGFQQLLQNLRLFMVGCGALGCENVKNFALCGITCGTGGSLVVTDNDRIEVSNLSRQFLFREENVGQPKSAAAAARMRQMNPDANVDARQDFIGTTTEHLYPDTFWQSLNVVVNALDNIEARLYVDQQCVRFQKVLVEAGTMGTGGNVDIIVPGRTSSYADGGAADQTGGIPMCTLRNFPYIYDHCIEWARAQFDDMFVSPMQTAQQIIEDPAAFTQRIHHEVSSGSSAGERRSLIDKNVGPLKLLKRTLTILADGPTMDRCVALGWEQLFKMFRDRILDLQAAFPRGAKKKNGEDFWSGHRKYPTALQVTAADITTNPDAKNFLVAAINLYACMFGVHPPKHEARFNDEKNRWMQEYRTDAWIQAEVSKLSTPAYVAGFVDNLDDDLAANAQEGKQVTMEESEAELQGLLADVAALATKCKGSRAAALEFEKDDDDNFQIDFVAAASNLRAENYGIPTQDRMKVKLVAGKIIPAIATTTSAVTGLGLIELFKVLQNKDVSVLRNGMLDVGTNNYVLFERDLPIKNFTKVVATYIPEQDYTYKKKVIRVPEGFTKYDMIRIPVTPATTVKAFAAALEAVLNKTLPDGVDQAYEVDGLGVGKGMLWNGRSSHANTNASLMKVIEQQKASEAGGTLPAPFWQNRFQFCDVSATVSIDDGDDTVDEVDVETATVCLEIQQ

[3] = biological target: Sialic acid-binding Ig-like lectin 9 (Homo sapiens) (UniProt Q9Y336); assay: Hs-Siglec9 ALPHAscreen SOP 20170721; details: 10 µM
Trypanosoma cruzi = assay: Trypanosoma cruzi phosphomannomutase and mannose-1-phosphate guanylyltransferase assay; assay type: functional; details: 10 µM
[4] = biological target: T2, Arginase-2, mitochondrial (Homo sapiens) (UniProt P78540); assay: in vitro enzyme assay to detect the production of urea directly proportional to the activity of Arginase II; assay type: functional; details: 33.3 µM; note: in the data most compounds retested in dose-response had high values
T2 sequence (whole entry): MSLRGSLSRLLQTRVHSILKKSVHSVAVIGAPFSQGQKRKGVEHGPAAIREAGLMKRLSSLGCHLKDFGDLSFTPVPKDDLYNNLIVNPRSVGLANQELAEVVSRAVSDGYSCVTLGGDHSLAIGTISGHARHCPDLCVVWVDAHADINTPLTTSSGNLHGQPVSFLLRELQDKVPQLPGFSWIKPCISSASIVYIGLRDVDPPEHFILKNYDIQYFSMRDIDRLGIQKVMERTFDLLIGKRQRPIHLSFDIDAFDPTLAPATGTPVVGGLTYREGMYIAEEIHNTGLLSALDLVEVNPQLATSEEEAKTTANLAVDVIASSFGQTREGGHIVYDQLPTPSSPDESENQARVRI

[5] = biological target: T3, Proteasome subunit beta (Trypanosoma cruzi) (UniProt O96673); assay: Trypanosoma cruzi proteasome chymotrypsin-like activity (TcProtChymo) assay.; note: in the data most compounds retested in dose-response had high values; assay type: functional; details: 9.37 µM
T3 sequence (whole entry): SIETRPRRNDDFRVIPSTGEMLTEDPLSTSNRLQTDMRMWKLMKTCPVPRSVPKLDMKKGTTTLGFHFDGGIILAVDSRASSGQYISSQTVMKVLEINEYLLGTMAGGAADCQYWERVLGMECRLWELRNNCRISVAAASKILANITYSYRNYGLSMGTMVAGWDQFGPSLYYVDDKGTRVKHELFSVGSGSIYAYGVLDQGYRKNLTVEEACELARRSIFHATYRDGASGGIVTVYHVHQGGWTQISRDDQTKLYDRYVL

Homo sapiens = species: Homo sapiens; assay: To identify inhibition of the IFN signalling (Jak-Stat) pathway via expression of an eGFP reporter gene under the control of an IFN-stimulated response element (ISRE) containing MxA promoter.; assay type: functional; details: 30 µM
[6] = biological target: T4, Tyrosyl-tRNA synthetase, putative (Trypanosoma cruzi (strain CL Brener)) (UniProt Q4DSP6); assay: Trypanosoma cruzi tyrosyl tRNA synthetase (TcYRS) _High Tyrosine SOP; assay type: functional; details: 30 µM; note: in the data most compounds retested in dose-response had high values
T4 sequence (whole entry): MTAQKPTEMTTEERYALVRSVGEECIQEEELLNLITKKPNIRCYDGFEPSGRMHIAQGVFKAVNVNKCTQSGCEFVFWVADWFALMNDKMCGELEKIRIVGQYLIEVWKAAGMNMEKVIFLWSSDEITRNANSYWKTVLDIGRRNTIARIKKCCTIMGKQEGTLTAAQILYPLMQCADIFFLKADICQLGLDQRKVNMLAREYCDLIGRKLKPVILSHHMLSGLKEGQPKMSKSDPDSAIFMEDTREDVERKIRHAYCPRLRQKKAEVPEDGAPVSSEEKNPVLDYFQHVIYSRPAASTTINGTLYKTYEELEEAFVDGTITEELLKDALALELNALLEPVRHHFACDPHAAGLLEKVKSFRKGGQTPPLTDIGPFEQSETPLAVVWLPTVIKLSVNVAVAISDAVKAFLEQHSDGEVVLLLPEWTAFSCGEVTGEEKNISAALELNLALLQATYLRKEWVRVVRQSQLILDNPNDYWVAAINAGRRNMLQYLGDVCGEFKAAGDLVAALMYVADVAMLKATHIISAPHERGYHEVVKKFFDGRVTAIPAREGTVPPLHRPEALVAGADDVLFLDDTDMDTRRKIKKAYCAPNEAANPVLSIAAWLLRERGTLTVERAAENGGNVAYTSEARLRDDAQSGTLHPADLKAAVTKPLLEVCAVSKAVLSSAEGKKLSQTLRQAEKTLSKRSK

[7] = biological target: T4, Tyrosyl-tRNA synthetase, putative (Trypanosoma cruzi (strain CL Brener)); assay: Trypanosoma cruzi tyrosyl tRNA synthetase (TcYRS) SOP; assay type: functional; details: 30 µM
[8] = biological target: Chromo domain-containing protein 1 (Saccharomyces cerevisiae (strain ATCC 204508 / S288c) (Baker's yeast)) (UniProt P32657); assay: ScCHD-1 Enzyme Inhibition Assay; assay type: functional; details: 30 µM; note: in the data most compounds retested in dose-response had high values
[9] = biological target: AMP-activated protein kinase, AMPK (Homo sapiens) (UniProt P54646+O43741+P54619+Q9UGJ0+Q9Y478+Q13131+Q9UGI9); assay: AMP-dependent Kinase enzyme assay. An in vitro enzyme assay that detects ADP turnover that is directly proportional to AMPK activity. This uses naive AMPK that is activated during the assay with MK-8722; assay type: functional; details: 30 µM

Protein translocase subunit SecA (Escherichia coli (strain K12)), sequence (P10408 whole entry): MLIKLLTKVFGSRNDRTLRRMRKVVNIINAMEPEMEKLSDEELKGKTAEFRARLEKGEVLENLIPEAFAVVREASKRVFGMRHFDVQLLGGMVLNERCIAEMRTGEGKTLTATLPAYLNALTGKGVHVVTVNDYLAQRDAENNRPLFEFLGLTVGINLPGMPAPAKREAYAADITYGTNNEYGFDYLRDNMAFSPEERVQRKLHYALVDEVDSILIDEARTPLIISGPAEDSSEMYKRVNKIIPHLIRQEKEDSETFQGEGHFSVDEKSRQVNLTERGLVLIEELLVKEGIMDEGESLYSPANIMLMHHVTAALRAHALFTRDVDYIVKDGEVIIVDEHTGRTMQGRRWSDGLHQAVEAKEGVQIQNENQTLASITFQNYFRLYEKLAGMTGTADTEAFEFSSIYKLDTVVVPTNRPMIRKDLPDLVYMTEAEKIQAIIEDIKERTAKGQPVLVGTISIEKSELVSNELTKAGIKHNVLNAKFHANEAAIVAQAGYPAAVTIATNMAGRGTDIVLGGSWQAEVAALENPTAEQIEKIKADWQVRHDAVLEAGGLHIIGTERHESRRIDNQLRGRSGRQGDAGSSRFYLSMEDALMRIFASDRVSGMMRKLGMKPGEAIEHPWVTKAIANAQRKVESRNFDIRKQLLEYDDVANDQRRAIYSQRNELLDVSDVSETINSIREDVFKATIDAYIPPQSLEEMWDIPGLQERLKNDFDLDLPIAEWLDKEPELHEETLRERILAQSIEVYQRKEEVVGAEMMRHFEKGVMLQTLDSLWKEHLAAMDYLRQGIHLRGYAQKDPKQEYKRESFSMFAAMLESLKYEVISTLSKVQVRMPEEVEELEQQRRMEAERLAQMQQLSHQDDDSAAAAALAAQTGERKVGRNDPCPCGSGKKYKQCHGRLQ
Chromo domain-containing protein 1 (Saccharomyces cerevisiae (strain ATCC 204508 / S288c) (Baker's yeast)), sequence (P32657 whole entry, the tested form may be a part): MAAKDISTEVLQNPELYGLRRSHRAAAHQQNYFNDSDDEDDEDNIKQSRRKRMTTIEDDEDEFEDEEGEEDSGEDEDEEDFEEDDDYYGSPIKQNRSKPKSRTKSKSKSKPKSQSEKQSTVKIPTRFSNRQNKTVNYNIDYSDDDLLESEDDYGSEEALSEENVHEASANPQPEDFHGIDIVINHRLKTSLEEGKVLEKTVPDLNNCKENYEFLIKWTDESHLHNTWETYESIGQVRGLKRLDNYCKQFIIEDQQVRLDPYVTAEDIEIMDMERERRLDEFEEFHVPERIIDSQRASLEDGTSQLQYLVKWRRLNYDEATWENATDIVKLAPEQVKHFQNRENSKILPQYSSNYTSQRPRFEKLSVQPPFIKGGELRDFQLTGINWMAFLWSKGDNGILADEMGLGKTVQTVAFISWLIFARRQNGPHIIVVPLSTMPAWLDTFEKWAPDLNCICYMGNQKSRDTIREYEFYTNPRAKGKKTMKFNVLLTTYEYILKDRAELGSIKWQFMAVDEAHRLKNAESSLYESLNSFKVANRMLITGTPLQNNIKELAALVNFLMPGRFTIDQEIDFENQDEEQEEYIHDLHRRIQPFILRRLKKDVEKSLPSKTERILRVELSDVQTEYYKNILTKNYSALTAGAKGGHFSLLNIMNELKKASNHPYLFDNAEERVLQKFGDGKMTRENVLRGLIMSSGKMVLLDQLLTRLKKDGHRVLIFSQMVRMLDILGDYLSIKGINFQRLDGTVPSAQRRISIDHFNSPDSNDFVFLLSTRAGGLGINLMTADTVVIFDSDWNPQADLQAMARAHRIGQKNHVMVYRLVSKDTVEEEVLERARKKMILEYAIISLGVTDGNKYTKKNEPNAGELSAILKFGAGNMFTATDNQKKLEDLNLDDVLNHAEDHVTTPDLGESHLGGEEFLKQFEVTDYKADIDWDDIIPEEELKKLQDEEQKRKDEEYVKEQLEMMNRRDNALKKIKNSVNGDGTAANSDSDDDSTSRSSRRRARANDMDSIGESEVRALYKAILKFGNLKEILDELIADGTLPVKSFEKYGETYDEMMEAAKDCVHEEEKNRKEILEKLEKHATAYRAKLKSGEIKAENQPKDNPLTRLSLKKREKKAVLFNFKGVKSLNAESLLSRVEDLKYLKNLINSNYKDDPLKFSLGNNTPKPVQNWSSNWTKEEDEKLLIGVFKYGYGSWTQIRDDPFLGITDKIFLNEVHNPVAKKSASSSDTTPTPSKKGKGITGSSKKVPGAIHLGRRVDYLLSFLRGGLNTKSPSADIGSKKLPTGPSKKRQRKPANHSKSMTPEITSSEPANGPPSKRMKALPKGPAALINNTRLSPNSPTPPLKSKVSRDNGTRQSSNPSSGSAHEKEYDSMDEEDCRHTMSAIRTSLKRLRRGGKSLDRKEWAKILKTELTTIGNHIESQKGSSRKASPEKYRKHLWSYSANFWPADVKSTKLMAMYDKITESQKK
Sialic acid-binding Ig-like lectin 9 (Homo sapiens), sequence (Q9Y336 whole entry): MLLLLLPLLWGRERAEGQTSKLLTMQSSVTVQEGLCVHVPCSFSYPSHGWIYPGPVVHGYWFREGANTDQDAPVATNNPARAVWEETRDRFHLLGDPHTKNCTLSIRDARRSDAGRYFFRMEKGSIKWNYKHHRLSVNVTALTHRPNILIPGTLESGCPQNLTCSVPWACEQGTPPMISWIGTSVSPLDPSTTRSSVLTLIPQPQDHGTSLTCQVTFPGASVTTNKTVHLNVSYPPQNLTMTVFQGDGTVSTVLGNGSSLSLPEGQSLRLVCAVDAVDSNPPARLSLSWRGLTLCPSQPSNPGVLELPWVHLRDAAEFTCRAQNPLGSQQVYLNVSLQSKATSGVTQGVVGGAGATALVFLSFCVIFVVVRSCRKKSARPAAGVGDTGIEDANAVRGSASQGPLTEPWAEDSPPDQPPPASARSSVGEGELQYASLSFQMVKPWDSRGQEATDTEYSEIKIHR

## CC(C)c1cc(N2CCC(N)CC2)n2nccc2n1
[1]
  Percent Effect: -7.82%
[2]
  Percent Effect: 5.41%
[3]
  Percent Effect: 8.57%
Trypanosoma cruzi
  Percent Effect: 11%
[4]
  Percent Effect: -3.15%
[5]
  Percent Effect: 20.6%
Homo sapiens
  Percent Effect: 11.5%
[6]
  Percent Effect: 3.72%
[7]
  Percent Effect: 17.1%
[8]
  Percent Effect: -1.59%

## CN(CCc1ccccc1)c1cnn(CC2COCCO2)c(=O)c1 (stereo not given)
[9]
  Percent Effect: 8.71%

## COC(=O)c1ncccc1N1CCC(C(O)c2ccccc2)CC1 (stereo not given)
[9]
  Percent Effect: 12.8%

## O=C(CN1CCC(c2nnc(C(F)(F)F)o2)CC1)Nc1cccnc1
[9]
  Percent Effect: -5.12%

## CCN(C)C(=O)c1cccc(S(=O)(=O)NCCc2csc(N)n2)c1
[9]
  Percent Effect: -0.697%

## CCc1ccc(C(=O)NCC2CCCN2CC)o1 (stereo not given)
[9]
  Percent Effect: 0.975%

## O=C1NCCN(C(=O)CCN2CCCO2)C1c1cccc(F)c1 (stereo not given)
[9]
  Percent Effect: -5.73%

## CCN(CCNS(=O)(=O)N1CCOCC1)C(=O)OC(C)(C)C
[9]
  Percent Effect: 0.848%

## CN(C)c1cc(CNC(=O)C2COc3ccccc3O2)ccn1 (stereo not given)
[9]
  Percent Effect: 0.412%

## CC(C)N(C)C(=O)C1CCN(Cc2cnc3ccccn23)CC1
[9]
  Percent Effect: -1.05%

## CC(NC(=O)NC1CCN(Cc2ccncc2)CC1)c1cccc(F)c1 (stereo not given)
[9]
  Percent Effect: 1.09%

## N#CC1COCCN1C(=O)c1cccc2cc[nH]c12 (stereo not given)
[9]
  Percent Effect: 5.13%

## O=C(NCCc1cc(N2CCOCC2)nc(NC2CC2)n1)C1CC1
[9]
  Percent Effect: 23.1%

## CN1CCN([C@H]2CCN(C(=O)c3nn(C)cc3Cl)C[C@H]2CCCO)CC1
[9]
  Percent Effect: 4.08%

## COc1cccc(-c2ncc(CN3CCOCC(O)C3)s2)c1 (stereo not given)
[9]
  Percent Effect: 2.77%

## COc1ccc(NC(=O)N2CCOCC(CN(C)C)C2)c(C)c1 (stereo not given)
[9]
  Percent Effect: 1.75%

## CCn1c(C2CCNCC2)nn(CCn2ccc(C)n2)c1=O
[9]
  Percent Effect: 5.45%

## N#Cc1ncn(CC(=O)N2CCCC2c2cccs2)n1 (stereo not given)
[9]
  Percent Effect: -12%

## CCC(C(=O)NCCc1nc(C)cc(C(F)(F)F)n1)n1cccn1 (stereo not given)
[9]
  Percent Effect: -8.03%

## CN(C)C(=O)N1CCN(c2cc(N3CCCC3CO)ncn2)CC1 (stereo not given)
[9]
  Percent Effect: -3.16%

## Cc1ccc(C(=O)N(C)CC(=O)N2CCCC2)c(C)c1
[9]
  Percent Effect: -2.76%

## CC(NC(=O)c1ccc(C(N)=O)cc1)c1cccc(N2CCOC2=O)c1 (stereo not given)
[9]
  Percent Effect: 4.89%

## CSc1nccc(N2CCC3(CCCN(Cc4ccc(F)cc4)C3)C2)n1 (stereo not given)
[9]
  Percent Effect: 3.61%

## CC(NC(=O)N1CCCN(C)CC1)c1ccc2c(c1)OCCO2 (stereo not given)
[9]
  Percent Effect: 3.15%

## O=S(=O)(NCCc1cn2ccccc2n1)N1CCOCC1
[9]
  Percent Effect: 3.56%

## CCOc1ccc(NC(=O)NCCCN(C)S(C)(=O)=O)cc1C
[9]
  Percent Effect: -4.23%

## CNC(=O)Cc1ccccc1NC(=O)N[C@H]1c2ccccc2C[C@H]1O
[9]
  Percent Effect: 0.934%

## CC(=O)N1CCc2c(nc(N(C)C)nc2NCCCn2ccnc2)C1
[9]
  Percent Effect: 2.43%

## Cc1nccn1[C@@H]1CC[C@@H](N(C)S(=O)(=O)c2cccc(F)c2)[C@H]1O
[9]
  Percent Effect: 28.1%

## Cc1noc(C2CCN(Cn3cc(Br)cn3)CC2)n1
[9]
  Percent Effect: 18.3%

## Cc1ccccc1S(=O)(=O)N[C@@H]1CC[C@@H](N2CCNC(=O)C2)[C@@H]1O
[9]
  Percent Effect: 5.3%

## Cc1cc(C2CCCN(CCc3ccc4c(c3)CCO4)C2)n[nH]1 (stereo not given)
[9]
  Percent Effect: 3.65%

## O=C(Cc1c[nH]c(=O)[nH]c1=O)N1CCCCC1CCc1ccccc1 (stereo not given)
[9]
  Percent Effect: -1.5%

## CCCOc1cc(CNC(=O)Nc2ccc(C)cc2)ccn1
[9]
  Percent Effect: 1.3%

## N#Cc1ccc(Cl)cc1NCC1CCOC1 (stereo not given)
[9]
  Percent Effect: 5.95%

## Cc1nc(C)c(C(=O)N2C[C@@H](C(=O)O)[C@H](C3CC3)C2)s1
[9]
  Percent Effect: 7.29%

## C[C@@H](N)C(=O)N1CCC(c2[nH]ncc2-c2ccccc2)CC1
[9]
  Percent Effect: -8.89%

## COCCCNc1ncnc2c1CCN(C(=O)CC1C=CCC1)CC2 (stereo not given)
[9]
  Percent Effect: 11.8%

## O=C1C(N2CCOCC2)CCCN1Cc1cccc(C(F)(F)F)c1 (stereo not given)
[9]
  Percent Effect: 5.78%

## Cc1ncsc1CCN(C)Cc1ccc(Br)o1
[9]
  Percent Effect: -1.27%

## Cc1nc(CN2CCC(c3cc(N4CCCC4)ncn3)CC2)cs1
[9]
  Percent Effect: 2.88%

## CCCN(Cc1nnnn1C1CC1)CC1COc2ccccc2O1 (stereo not given)
[9]
  Percent Effect: 7.59%

## COc1ccc(-c2cc(C3CCCCCN3S(C)(=O)=O)on2)cc1 (stereo not given)
[9]
  Percent Effect: 7.05%

## CNc1ccc(C)cc1C(=O)N1CCCC2(CCNC2)C1 (stereo not given)
[9]
  Percent Effect: 10.4%

## COc1cccc(S(=O)(=O)N2CCN(C)[C@@H]3CS(=O)(=O)C[C@@H]32)c1
[9]
  Percent Effect: 1.52%

## COCCNc1ncnc2c1CCN(C(=O)CC1CCC(=O)N1)CC2 (stereo not given)
[9]
  Percent Effect: 15.1%
